Source: PubChem BioAssay (NCI)
Compounds without any hit were thinned out: in the full panel of roughly 79,000, 15% have a hit. Unmarked numbers belong to inactive results. Active and inactive are the calls of the source. Cut-off read from the data, not from the text of the source: active = growth inhibition above about 70%; inactive = the rest.

Experiments:
[1] = NCI Yeast Anticancer Drug Screen. Data for the rad50 strain (AID 155);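 note: 0% = growth of vehicle-only cultures of the same strain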; details: S. cerevisiae rad50 strain growth inhibition, hits give high values
Procedure, shortened: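 A DNA repair-deficient yeast mutant serves as the test organism; compound-induced growth inhibition is calculated against vehicle-treated cells.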

[2] = NCI Yeast Anticancer Drug Screen. Data for the mec2-1 strain (AID 157); details: S. cerevisiae mec2-1 strain, hits give high values
Procedure, shortened: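 Vehicle-treated cultures served as reference for growth inhibition of compound-exposed mec2-1 yeast.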

[3] = NCI Yeast Anticancer Drug Screen. Data for the sgs1 mgt1 strain (AID 161);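 note: 0% = growth of cultures given vehicle only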; details: S. cerevisiae sgs1 mgt1 strain, hits give high values
Procedure, shortened: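 Genetically altered yeast, compound exposure, growth inhibition relative to vehicle.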

[4] = NCI Yeast Anticancer Drug Screen. Data for the cln2 rad14 strain (AID 165);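 note: 0% = growth equal to vehicle treated cultures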; details: S. cerevisiae cln2 rad14 strain, hits give high values
Procedure, shortened: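 Each compound was tested on cln2 rad14 yeast. Inhibition of growth was calculated against vehicle-exposed controls.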

[5] = NCI Yeast Anticancer Drug Screen. Data for the bub3 strain (AID 167); details: S. cerevisiae bub3 mutant strain, hits give high values
Procedure, shortened: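 Inhibition values come from growth of compound-treated mutant yeast normalised to vehicle-treated controls.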

[6] = NCI Yeast Anticancer Drug Screen. Data for the mlh1 rad18 strain (AID 175); details: S. cerevisiae mlh1 rad18 strain growth inhibition, hits give high values
Procedure, shortened: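 Vehicle-treated cultures served as the reference for growth inhibition in a yeast strain carrying DNA damage repair alterations exposed to each compound.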

[7] = at 5.0 µM (retest, dose inferred, filed as 0.5)
[8] = at 50.0 µM (retest, dose inferred, filed as 5.0)

Compound	growth inhibition [1, 7]	growth inhibition [1, 8]	growth inhibition ([1]; at 50.0 µM)	growth inhibition [2, 7]	growth inhibition [2, 8]	growth inhibition ([2]; at 50.0 µM)	growth inhibition [3, 7]	growth inhibition [3, 8]	growth inhibition ([3]; at 50.0 µM)	growth inhibition [4, 7]	growth inhibition [4, 8]	growth inhibition ([4]; at 50.0 µM)	growth inhibition [5, 7]	growth inhibition [5, 8]	growth inhibition ([5]; at 50.0 µM)	growth inhibition [6, 7]	growth inhibition [6, 8]	growth inhibition ([6]; at 50.0 µM)
O=[As]c1ccc(Cl)cc1Cl (configuration not stated)	100% (active)	99% (active)	99.7% (active)	100% (active)	100% (active)	99.7% (active)	99% (active)	100% (active)	99.7% (active)	100% (active)	99% (active)	99.3% (active)	99% (active)	100% (active)	99.2% (active)	100% (active)	99% (active)	99.3% (active)
Cc1c(N)nc([C@H](CC(N)=O)NC[C@H](N)C(N)=O)nc1C(=O)N[C@H](C(=O)N[C@H](C)[C@@H](O)CC(=O)N[C@H](C(=O)NC(O[C@@H]1O[C@@H](C)[C@@H](N)[C@@H](O)[C@H]1O)C(O)c1nc(-c2nc(C(=O)NCCCCN)cs2)cs1)[C@@H](C)O)[C@@H](O[C@@H]1O[C@@H](CO)[C@@H](O)[C@H](O)[C@@H]1O[C@H]1O[C@H](CO)[C@@H](O)[C@H](OC(N)=O)[C@@H]1O)c1c[nH]cn1 (some centres not stated)	96% (active)	98% (active)	91.7% (active)	98% (active)	98% (active)	92.8% (active)	98% (active)	98% (active)	92.7% (active)	96% (active)	97% (active)	89.8% (active)	97% (active)	98% (active)	92.9% (active)	94% (active)	97% (active)	90.2% (active)
CC12CCC(O)CC1=CCC1C2CCC2(C)C(NC(=O)C3CCCN3C(=O)CN(CCCl)CCCl)CCC12 (configuration not stated)	-5%	56%	79% (active)	-4%	46%	72.5% (active)	1%	80% (active)	91.5% (active)	-5%	34%	63.2%	-6%	38%	64.8%	12%	76% (active)	86.8% (active)
N#C[S-].[Nd+3].c1ccc(-c2ccccn2)nc1.c1ccc(-c2ccccn2)nc1.c1ccc(-c2ccccn2)nc1	62%	99% (active)	91.2% (active)	40%	99% (active)	94.1% (active)	44%	99% (active)	93.5% (active)	33%	96% (active)	92.5% (active)	62%	100% (active)	93% (active)	51%	99% (active)	92% (active)
